# Data taken from the supplement of paper PMC8728848.
# Only a selection was taken, and the strongest signals are over-represented in it overall.
# B1: Eap (Staphylococcus aureus), A0A7L5PYT7 (protein)
# chain: MKFKSLITTTLALGVLASTGANFNNNEAAAAAKPLDKSSSSLHHGYSKVHVPYAITVNGTSQNILSSLTFNKNQNISYKDLEDRVKSVLKSDRGISDIDLRLSKQAKYTVYFKNGTKKVIDLKAGIYTADLINTSEIKAININVDTKKQVEDKKKDKANYQVPYTITVNGTSQNILSNLTFNKNQNISYKDLEDKVKSVLESNRGITDVDLRLSKQAKYTVNFKNGTKKVIDLKSGIYTANLINSSDIKSININVDTKKHIENKAKRNYQVPYSINLNGTSTNILSNLSFSNKPWTNYKNLTSQIKSVLKHDRGISEQDLKYAKKAYYTVYFKNGGKRILQLNSKNYTANLVHAKDVKRIEITVKTGTKAKADRYVPYTIAVNGTSTPILSDLKFTGDPRVGYKDISKKVKSVLKHDRGIGERELKYAKKATYTVHFKNGTKKVININSNISQLNLLYVQDIKKIDIDVKTGTKAKADSYVPYTIAVNGTSTPILSKLKISNKQLISYKYLNDKVKSVLKSERGISDLDLKFAKQAKYTVYFKNGKKQVVNLKSDIFTPNLFSAKDIKKIDIDVKQYTKSKKNK
# Assays:
# Test in all cases: glycan array binding signal (z-score within array); higher = stronger binding
# Settings in all cases: glycan notation: IUPAC condensed, linker removed
# [1] = biological target: Fuc(a1-2)Gal(b1-3)GalNAc(b1-3)Gal(a1-4)Gal(b1-4)Glc
# Method in brief: (§1)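 From the Consortium for Functional Glycomics database, 3228 arrays were curated, keeping only those whose protein sequence was available. Binding is given as a within-array Z-score averaged across arrays sharing a protein sequence and across linkers. Negative Z-scores can be read as non-binding.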
# [2] = biological target: Fuc(a1-2)Gal(b1-3)[Fuc(a1-4)]GlcNAc
# Method in brief: as §1
# [3] = biological target: Fuc(a1-2)[Gal(a1-3)]Gal(b1-3)GlcNAc(b1-2)Man(a1-3)[Fuc(a1-2)[Gal(a1-3)]Gal(b1-3)GlcNAc(b1-2)Man(a1-6)]Man(b1-4)GlcNAc(b1-4)GlcNAc
# Method in brief: as §1
# [4] = biological target: Fuc(a1-2)[GalNAc(a1-3)]Gal
# Method in brief: as §1
# [5] = biological target: Fuc(a1-2)[GalNAc(a1-3)]Gal(b1-4)GlcNAc(b1-3)Gal(b1-4)GlcNAc(b1-3)Gal(b1-4)GlcNAc
# Method in brief: as §1
# [6] = biological target: Fuc(a1-3)[Gal(b1-4)]GlcNAc(b1-4)Gal(b1-4)[Fuc(a1-3)]GlcNAc(b1-4)Gal(b1-4)[Fuc(a1-3)]GlcNAc
# Method in brief: as §1
# [7] = biological target: Fuc(a1-3)[Gal(b1-4)]GlcNAc6S
# Method in brief: as §1
# [8] = biological target: Fuc(a1-3)[Gal3S(b1-4)]GlcNAc6S
# Method in brief: as §1
# [9] = biological target: Fuc(a1-3)[Neu5Ac(a2-3)]Gal(b1-4)GlcNAc(b1-3)GalNAc
# Method in brief: as §1
# [10] = biological target: Gal(a1-3)Gal(b1-4)[Fuc(a1-3)]GlcNAc
# Method in brief: as §1
# [11] = biological target: Gal(a1-3)Gal(b1-4)[Fuc(a1-3)]GlcNAc(b1-2)Man(a1-3)[Gal(a1-3)Gal(b1-4)[Fuc(a1-3)]GlcNAc(b1-2)Man(a1-6)]Man(b1-4)GlcNAc(b1-4)GlcNAc
# Method in brief: as §1
# [12] = biological target: Gal(a1-4)Gal(b1-4)GlcNAc(b1-3)Gal(b1-4)Glc
# Method in brief: as §1
# Gal(b1-3)GalNAc = biological target: Gal(b1-3)GalNAc
# Method in brief: as §1
# [13] = biological target: Gal(b1-3)GalNAc(b1-4)Gal(b1-4)Glc
# Method in brief: as §1
# [14] = biological target: Gal(b1-4)GlcNAc(b1-2)Man(a1-6)Man(b1-4)GlcNAc(b1-4)GlcNAc
# Method in brief: as §1
# [15] = biological target: Gal(b1-4)GlcNAc(b1-3)Gal(b1-4)GlcNAc(b1-3)Gal(b1-4)GlcNAc
# Method in brief: as §1
# Gal3S(b1-4)GlcNAc = biological target: Gal3S(b1-4)GlcNAc
# Method in brief: as §1
# Gal3S4S(b1-4)GlcNAc = biological target: Gal3S4S(b1-4)GlcNAc
# Method in brief: as §1
# GlcA(b1-6)Gal = biological target: GlcA(b1-6)Gal
# Method in brief: as §1
# [16] = biological target: GlcNAc(a1-4)Gal(b1-4)GlcNAc(b1-3)Gal(b1-4)Glc
# Method in brief: as §1
# [17] = biological target: GlcNAc(a1-4)Gal(b1-4)GlcNAc(b1-3)Gal(b1-4)GlcNAc
# Method in brief: as §1
# [18] = biological target: GlcNAc(a1-4)Gal(b1-4)GlcNAc(b1-3)Gal(b1-4)[Fuc(a1-3)]GlcNAc(b1-3)Gal(b1-4)[Fuc(a1-3)]GlcNAc
# Method in brief: as §1
# [19] = biological target: GlcNAc(b1-4)GlcNAc(b1-4)GlcNAc(b1-4)GlcNAc(b1-4)GlcNAc(b1-4)GlcNAc
# Method in brief: as §1
# [20] = biological target: Man(a1-2)Man(a1-3)[Man(a1-6)]Man(a1-6)[Man(a1-2)Man(a1-3)]Man(b1-4)GlcNAc(b1-4)GlcNAc
# Method in brief: as §1
# [21] = biological target: Neu5Ac(a2-3)Gal(b1-4)[Fuc(a1-3)]GlcNAc
# Method in brief: as §1
# [22] = biological target: Neu5Ac(a2-3)Gal(b1-4)[Fuc(a1-3)]GlcNAc(b1-6)[Gal(b1-3)]GalNAc
# Method in brief: as §1
# [23] = biological target: Neu5Ac(a2-3)Gal(b1-4)[Fuc(a1-3)]GlcNAc(b1-6)[Neu5Ac(a2-3)Gal(b1-3)]GalNAc
# Method in brief: as §1
# Neu5Ac(a2-3)GalNAc = biological target: Neu5Ac(a2-3)GalNAc
# Method in brief: as §1
# [24] = biological target: Neu5Ac(a2-6)Gal(b1-4)GlcNAc6S
# Method in brief: as §1
# [25] = biological target: Neu5Ac(b2-6)Gal(b1-4)GlcNAc
# Method in brief: as §1
binder,measurement,setting,value
B1,glycan array binding signal (z-score),[1],0.012
same,glycan array binding signal (z-score),[2],-0.514
same,glycan array binding signal (z-score),[3],-0.498
same,glycan array binding signal (z-score),[4],-0.319
same,glycan array binding signal (z-score),[5],3.63
same,glycan array binding signal (z-score),[6],-0.587
same,glycan array binding signal (z-score),[7],1.35
same,glycan array binding signal (z-score),[8],4.89
same,glycan array binding signal (z-score),[9],3.33
same,glycan array binding signal (z-score),[10],-0.392
same,glycan array binding signal (z-score),[11],-0.414
same,glycan array binding signal (z-score),[12],-0.4
same,glycan array binding signal (z-score),Gal(b1-3)GalNAc,-0.063
same,glycan array binding signal (z-score),[13],-0.183
same,glycan array binding signal (z-score),[14],-0.437
same,glycan array binding signal (z-score),[15],-0.513
same,glycan array binding signal (z-score),Gal3S(b1-4)GlcNAc,-0.007
same,glycan array binding signal (z-score),Gal3S4S(b1-4)GlcNAc,1.97
same,glycan array binding signal (z-score),GlcA(b1-6)Gal,-0.24
same,glycan array binding signal (z-score),[16],4.14
same,glycan array binding signal (z-score),[17],4.58
same,glycan array binding signal (z-score),[18],8.99
same,glycan array binding signal (z-score),[19],-0.455
same,glycan array binding signal (z-score),[20],-0.331
same,glycan array binding signal (z-score),[21],-0.563
same,glycan array binding signal (z-score),[22],-0.08
same,glycan array binding signal (z-score),[23],-0.297
same,glycan array binding signal (z-score),Neu5Ac(a2-3)GalNAc,-0.425
same,glycan array binding signal (z-score),[24],-0.392
same,glycan array binding signal (z-score),[25],-0.365
